Assay results: PubChem BioAssay (NCATS)
Records with an inconclusive call do not appear. Calls of active or inactive are those of the source. The call rests on the fitted dose curve; in most records, active means well fitted cell-killing curve with a large enough effect; inconclusive means small, poorly fitted or top-dose-only effect, or effect the other way; inactive means flat fitted curve, though single readings scatter.

Legend:
Assay in all cases: Primary qHTS to identify gynecologic anti-cancer compounds using libraries of approved drugs and bioactive compounds (AID 1345084); further: nearly all actives have a fitted effect of over 55% in size
C33A = conditions: Gynecologic cancer cell panel viability, ATPlite luminescence, 48 h; series mostly up to 57.5 µM
How it was run: (§1)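 Cells, 1,000 per well, plated 16 h, then exposed 48 h at 37 C to compounds. Viability by ATPlite luminescence after 15 min at room temperature.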

CAOV3 = conditions: Gynecologic cancer cell panel viability, ATPlite luminescence, 48 h; series mostly up to 57.5 µM
How it was run: as §1

CASKI = conditions: Gynecologic cancer cell panel viability, ATPlite luminescence, 48 h; series mostly up to 57.5 µM
How it was run: as §1

Es-2 = conditions: Gynecologic cancer cell panel viability, ATPlite luminescence, 48 h; series mostly up to 57.5 µM
How it was run: as §1

HeLa = conditions: Gynecologic cancer cell panel viability, ATPlite luminescence, 48 h; series mostly up to 57.5 µM
How it was run: as §1

Hek293T = conditions: Gynecologic cancer cell panel viability, ATPlite luminescence, 48 h, control line for the selectivity index; series mostly up to 57.5 µM
How it was run: as §1

JEG-3 = conditions: Gynecologic cancer cell panel viability, ATPlite luminescence, 48 h; series mostly up to 57.5 µM
How it was run: as §1

OV90 = conditions: Gynecologic cancer cell panel viability, ATPlite luminescence, 48 h; series mostly up to 57.5 µM
How it was run: as §1

PA-1 = conditions: Gynecologic cancer cell panel viability, ATPlite luminescence, 48 h; series mostly up to 57.5 µM
How it was run: as §1

SKOV3 = conditions: Gynecologic cancer cell panel viability, ATPlite luminescence, 48 h; series mostly up to 57.5 µM
How it was run: as §1

Tov-21-G = conditions: Gynecologic cancer cell panel viability, ATPlite luminescence, 48 h; series mostly up to 57.5 µM
How it was run: as §1

Tov112D = conditions: Gynecologic cancer cell panel viability, ATPlite luminescence, 48 h; series mostly up to 57.5 µM
How it was run: as §1
On the % scale 0 is the no-effect control and ±100 the full control effect.

CCC(Nc1ncnc2nc[nH]c12)c1nc2cccc(F)c2c(=O)n1-c1ccccc1 (stereo unspecified)
inactive: Potency (C33A) | Potency (CAOV3) | Potency (CASKI) | Potency (Es-2) | Potency (HeLa) | Potency (Hek293T) | Potency (JEG-3) | Potency (OV90) | Potency (PA-1) | Potency (SKOV3) | Potency (Tov-21-G) | Potency (Tov112D)

COc1cc(C)c(C(=O)O[C@H]2[C@@H](OC(C)=O)[C@H](n3ccc(=O)[nH]c3=O)O[C@@H]2CO)c(OC)c1
inactive: Potency (C33A) | Potency (CAOV3) | Potency (CASKI) | Potency (Es-2) | Potency (HeLa) | Potency (Hek293T) | Potency (JEG-3) | Potency (OV90) | Potency (PA-1) | Potency (SKOV3) | Potency (Tov-21-G) | Potency (Tov112D)

CC(=O)O[C@]1(C(C)=O)CC[C@H]2[C@@H]3C[C@H](C)C4=CC(=O)C=C[C@]4(C)[C@@]3(F)[C@@H](O)C[C@@]21C
inactive: Potency (C33A) | Potency (CAOV3) | Potency (CASKI) | Potency (Es-2) | Potency (HeLa) | Potency (Hek293T) | Potency (JEG-3) | Potency (OV90) | Potency (PA-1) | Potency (SKOV3) | Potency (Tov-21-G) | Potency (Tov112D)

CC1=C(C(=O)O)/C(=C\CO[C@@H]2O[C@H](CO)[C@@H](O)[C@H](O)[C@H]2O)C(OC(=O)/C=C/c2ccc(O)cc2)C1 (stereo partly specified)
inactive: Potency (C33A) | Potency (CAOV3) | Potency (CASKI) | Potency (Es-2) | Potency (HeLa) | Potency (Hek293T) | Potency (JEG-3) | Potency (OV90) | Potency (PA-1) | Potency (SKOV3) | Potency (Tov-21-G) | Potency (Tov112D)

C=C1CCC2C(C)(C(=O)O)CCCC2(C)C1CCC(C)CC(=O)O (stereo unspecified)
inactive: Potency (C33A) | Potency (CAOV3) | Potency (CASKI) | Potency (Es-2) | Potency (HeLa) | Potency (Hek293T) | Potency (JEG-3) | Potency (OV90) | Potency (PA-1) | Potency (SKOV3) | Potency (Tov-21-G) | Potency (Tov112D)

C/C(=C\CCC(C)CCO)C(=O)O[C@@H]1[C@@H](O)[C@H](OC2OC=C(C(=O)O)C3CCC(C)(O)C23)O[C@H](CO)[C@H]1O (stereo partly specified)
inactive: Potency (C33A) | Potency (CAOV3) | Potency (CASKI) | Potency (Es-2) | Potency (HeLa) | Potency (Hek293T) | Potency (JEG-3) | Potency (OV90) | Potency (PA-1) | Potency (SKOV3) | Potency (Tov-21-G) | Potency (Tov112D)

CC1=C(C(=O)O)/C(=C/CO[C@@H]2O[C@H](COC(=O)/C=C/c3ccc(O)cc3)[C@@H](O)[C@H](O)[C@H]2O)C(O)C1 (stereo partly specified)
inactive: Potency (C33A) | Potency (CAOV3) | Potency (CASKI) | Potency (Es-2) | Potency (HeLa) | Potency (Hek293T) | Potency (JEG-3) | Potency (OV90) | Potency (PA-1) | Potency (SKOV3) | Potency (Tov-21-G) | Potency (Tov112D)

CC1CCC2(C(=O)O)CCC3(C)C(=CCC4C5(C)CCC(OC(=O)/C=C/c6ccccc6)C(C)(C)C5CCC43C)C2C1C (stereo unspecified)
inactive: Potency (C33A) | Potency (CAOV3) | Potency (CASKI) | Potency (Es-2) | Potency (HeLa) | Potency (Hek293T) | Potency (JEG-3) | Potency (OV90) | Potency (PA-1) | Potency (SKOV3) | Potency (Tov-21-G) | Potency (Tov112D)

Cc1csc(NC(=O)c2ccc(COc3cccc(Cl)c3)o2)n1
inactive: Potency (C33A) | Potency (CAOV3) | Potency (CASKI) | Potency (Es-2) | Potency (HeLa) | Potency (Hek293T) | Potency (JEG-3) | Potency (OV90) | Potency (PA-1) | Potency (SKOV3) | Potency (Tov-21-G) | Potency (Tov112D)

COc1c2c(c(C)c3c1C(=O)OC3)OC1(C)CC(O)C34OC(OC)(OC3(C)C)C(O)CC4(C)C1C2 (stereo unspecified)
inactive: Potency (C33A) | Potency (CAOV3) | Potency (CASKI) | Potency (Es-2) | Potency (HeLa) | Potency (Hek293T) | Potency (JEG-3) | Potency (OV90) | Potency (PA-1) | Potency (SKOV3) | Potency (Tov-21-G) | Potency (Tov112D)

C[C@H](O)[C@H](O)/C=C/c1cccc(O)c1CO
inactive: Potency (C33A) | Potency (CAOV3) | Potency (CASKI) | Potency (Es-2) | Potency (HeLa) | Potency (Hek293T) | Potency (JEG-3) | Potency (OV90) | Potency (PA-1) | Potency (SKOV3) | Potency (Tov-21-G) | Potency (Tov112D)

COC1/C=C/C(C)(O)C(SCC(N)C(=O)O)CC(=O)OC(C)C(C)CC/C=C/1C (stereo unspecified)
inactive: Potency (C33A) | Potency (CAOV3) | Potency (CASKI) | Potency (Es-2) | Potency (HeLa) | Potency (Hek293T) | Potency (JEG-3) | Potency (OV90) | Potency (PA-1) | Potency (SKOV3) | Potency (Tov-21-G) | Potency (Tov112D)

C[C@@H]1O[C@@H](O[C@H]2[C@H](O)[C@@H](O[C@@H]3O[C@H](CO)[C@@H](O)[C@H](O[C@@H]4O[C@H](CO)[C@@H](O)[C@H](O)[C@H]4O)[C@H]3O)[C@H](O[C@H]3CC[C@@]4(C)C(=CC[C@@H]5C4CC[C@@]4(C)C5C[C@@H]5OC6(CC[C@@](C)(CO[C@@H]7O[C@H](CO)[C@@H](O)[C@H](O)[C@H]7O)O6)[C@@H](C)[C@@H]54)C3)O[C@@H]2CO)[C@H](O)[C@H](O)[C@H]1O (stereo partly specified)
inactive: activity change, negative = cytotoxicity (C33A) 0.269% [at 6.55 µM] | activity change, negative = cytotoxicity (CAOV3) -0.0617% [at 6.55 µM] | activity change, negative = cytotoxicity (CASKI) -1.1% [at 6.55 µM] | activity change, negative = cytotoxicity (Es-2) -0.893% [at 6.55 µM] | activity change, negative = cytotoxicity (HeLa) -3.62% [at 6.55 µM] | activity change, negative = cytotoxicity (Hek293T) 9.02% [at 6.55 µM] | activity change, negative = cytotoxicity (JEG-3) -5.56% [at 6.55 µM] | activity change, negative = cytotoxicity (OV90) 1.28% [at 6.55 µM] | activity change, negative = cytotoxicity (PA-1) -4.89% [at 6.55 µM] | activity change, negative = cytotoxicity (SKOV3) 5.85% [at 6.55 µM] | activity change, negative = cytotoxicity (Tov-21-G) -2.15% [at 6.55 µM] | activity change, negative = cytotoxicity (Tov112D) -2.67% [at 6.55 µM]
